# Data: PubChem BioAssay AID430 (Sanford-Burnham Center for Chemical Genomics, 2006)
# Screen size: about 63,000 compounds; about 1,100 (1.7%) were called active. Only a selection was taken, and actives are over-represented in it overall. Results with a measured potency or affinity are listed apart. A number with no mark means an inactive call. Rule as the data show it: active = cytotoxicity above about 50%; inactive = the rest.
# Assay: HPDE-C7 pancreatic duct cell viability loss – fluorescence, HTS (AID 430);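 also: cells exposed to compound for 48 hours before viability readout; 0% = vehicle and 100% = reference cytotoxic drug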
# Conditions: HPDE-C7 pancreatic duct cells viability, at 10 µM, active compounds read high
row,SMILES,cytotoxicity
1,CC1=C(C(=O)Nc2ccccc2)C(c2ccco2)C(C#N)=C(SCC(=O)Nc2cccc(C)c2C)N1 (configuration not stated),67% (active)
2,COC(=O)c1cc(=O)n(Cc2ccc3c(c2)OCO3)c(=Nc2ccccc2)s1,34.9%
3,Cc1ccc(Cl)c(Nc2ccccc2C(=O)O)c1Cl,66.2% (active)
4,Cc1cccc(N2CCN(C(=O)c3ccc(Cl)c(S(=O)(=O)NCc4ccco4)c3)CC2)c1C,65.8% (active)
5,CCN1C(=O)C2(C(C#N)=C(N)Oc3c2c(C)nn3-c2ccccc2)c2ccccc21 (configuration not stated),-16%
6,CCc1nc2c(n1O)CCc1nonc1-2,3.5%
7,CCn1c(SCC(=O)N2CCCCC2)nnc1-c1ccc(S(=O)(=O)N2CCN(C)CC2)cc1,-22%
8,Cc1ccc(NC(=O)c2ccco2)cc1C,-2.6%
9,CCOC(=O)c1c(N)n[nH]c1-c1ccc(OC)cc1,2.4%
10,COc1cccc(C(=O)c2sc(NC(C)C)nc2N)c1,70.8% (active)
11,COc1ccc(S(=O)(=O)N2CCN(S(=O)(=O)c3ccc4c(c3)OCCO4)CC2)cc1C,-3.8%
12,COc1ccc(CN2CCC(=O)NC2=O)cc1,6.7%
13,CC(C)c1nc(SCc2ccccn2)c2c(=O)n(C)c(=O)n(C)c2n1,-2%
14,CC(C)NC(=O)Cn1c(SCC(=O)N2CCCCCC2)nc2ccccc21,-7.8%
15,COC(=O)c1ccc(CSc2nnc(Nc3ccccc3OC)s2)o1,43.6%
16,COc1ccc(NC(=O)CSc2nc3ccccc3c(=O)n2-c2ccc3c(c2)OCO3)c(OC)c1,33.6%
17,COc1ccc2c(c1)c1ncnc(N3CCN(Cc4ccc5c(c4)OCO5)CC3)c1n2C,54.9% (active)
18,COc1ccc(Cn2c(C)ccc2C)cc1,-2%
19,c1csc(-c2ccc3ccccc3n2)c1,9.1%
20,CCCN(S(=O)(=O)c1ccc(OCC)cc1)S(=O)(=O)c1cccs1,-20.2%
21,COc1ccccc1-c1nnc(Nc2nc3c(OC)cccc3s2)o1,54.9% (active)

row,SMILES,cytotoxicity
1,COc1ccc(-n2c(Cc3cccn3C)nnc2SCC(=O)NC2CCCCC2)cc1,-11.2%
2,Cn1c(CNc2ccc(Cl)cc2)nc2ccccc21,-13%
3,Cc1ccc(-c2noc(-c3cccs3)n2)cc1,0.6%
4,Cc1ccc(OCCn2nc3ccccc3n2)c(C)c1,-1.3%
5,O=C(Oc1c(Cl)cc(Cl)c2cccnc12)N1CCCCC1,-1.1%
6,c1ccc(-c2nnc(-c3ccccn3)nn2)nc1,6.6%
7,COc1ccc(C(CC(=O)O)NC(=O)COc2ccccc2)cc1OC (configuration not stated),-11.8%
8,N#Cc1c(SCc2ccccc2)nc(N2CCOCC2)c2c1CCCC2,8.3%
9,Cc1cc2n(n1)C(c1ccc(O)cc1)Nc1ccccc1-2 (configuration not stated),7.9%
10,Cc1cc(-c2ccccc2)nc(N2CCN(c3ccccn3)CC2)n1,11.2%
11,CN1C(=O)C2(c3ccccc31)N(C)CC(c1ccccn1)C21SC(=S)N(Cc2ccco2)C1=O (configuration not stated),-9.5%
12,O=C(O)c1ccc(Cl)c(S(=O)(=O)NCc2ccco2)c1,-12.1%
13,Cc1cc(C)c2nc(C(F)(F)F)nc(N3CCN(C(=O)c4ccco4)CC3)c2c1,3.3%
14,Cc1ccc(NC(=O)c2ccco2)cc1NC(=O)CSc1nnc(-c2cccs2)n1C,-3.6%
15,CCCS(=O)(=O)N1CCCC(C(=O)N2CCC(Cc3ccccc3)CC2)C1 (configuration not stated),0.4%
16,CS(=O)(=O)c1ccc2nc(NC(=O)Oc3ccccc3)sc2c1,3.4%
17,CCCSc1nnc2n(Cc3ccccc3)c(=O)c3c4c(sc3n12)CCC4,52.7% (active)
18,O=c1[nH]c(CSc2nc3ccccc3o2)nc2c1cnn2-c1ccccc1,0.3%
19,CCOC(=O)Cc1nnc2c(Nc3ccccc3F)nc3nonc3n12,61.6% (active)
20,CS(=O)(=O)c1ccc2nc(NC(=O)Cc3ccccc3)sc2c1,0.9%
21,COc1cc(S(=O)(=O)N2CCCC3(CCCCC3)C2)ccc1-n1cnnn1,78.1% (active)

row,SMILES,cytotoxicity
1,CCN(CC)CCCNC(=O)Cn1ncc2c(=O)oc3ccc(C)cc3c21,1.6%
2,CCOCCCn1c(=S)[nH]c2cc(C(=O)N3CCC(C(N)=O)CC3)ccc2c1=O,0.3%
3,CCc1nnc(NC(=O)c2ccc(S(=O)(=O)N(CC)Cc3ccccc3)cc2)o1,35.7%
4,O=C1OCCN1CCN(CN1C(=O)CCC1=O)CN1C(=O)CCC1=O,5.9%
5,COc1ccc(CNc2oc(-c3ccccc3)nc2C#N)cc1,5.7%
6,COc1ccc(CNC(=O)C2CCCN2S(=O)(=O)c2ccc(C)cc2)cc1 (configuration not stated),9.7%
7,O=C(c1ccco1)N1CCN(C(=O)c2cnn3c2NC(c2cccs2)CC3C(F)(F)F)CC1 (configuration not stated),-5%
8,O=C(O)CSc1cccc2cccnc12,-7.9%
9,O=C(NCCc1c[nH]c2ccccc12)c1ccc(S(=O)(=O)NCc2ccco2)cc1,51.9% (active)
10,c1ccc(CN2CCN(c3ncnc4nc[nH]c34)CC2)cc1,8.4%
11,Cc1cc(C)n(-c2ccc(C(=O)Nc3ccccc3N3CCOCC3)cc2)n1,-4.1%
12,COc1ccccc1-c1cc(C(=O)Nc2cc(C)on2)no1,-2.8%
13,CCCC(=O)Nc1cccc2c1CCCC2,2.9%
14,CCCn1cc(S(=O)(=O)CC(=O)Nc2ccc(OCC)cc2)c2ccccc21,-9.9%
15,CCOC(=O)C1=C(N)n2c(s/c(=C\c3ccco3)c2=O)=C(C(=O)OC(C)C)C1c1ccco1 (configuration not stated),-11.9%
16,COC(=O)c1ccccc1NC(=O)CN1CCN(C(=O)c2ccco2)CC1,4.2%
17,COc1ccc(-n2c(N)c(C(=O)NCc3ccco3)c3nc4ccccc4nc32)c(OC)c1,14.2%
18,O=C(c1coc(=O)c(Br)c1)N1CCOCC1,-0.3%
19,C=CCn1c2ccccc2c2nnc(SCCCn3c(=O)[nH]c4ccccc43)nc21,89.5% (active)
20,Cn1c(=O)c2cc(S(=O)(=O)N3CCN(c4cccc(C(F)(F)F)c4)CC3)ccc2n(C)c1=O,-2.2%
